# According to the supplement of paper PMC6411743:
# ± gives the standard deviation of the averaged measurements. Targets with the largest changes are over-represented here; the source holds about 5,400 in all.
# Biological target: T1, UniProt O00255|O00255-2|O00255-3
# T1 sequence (whole entry): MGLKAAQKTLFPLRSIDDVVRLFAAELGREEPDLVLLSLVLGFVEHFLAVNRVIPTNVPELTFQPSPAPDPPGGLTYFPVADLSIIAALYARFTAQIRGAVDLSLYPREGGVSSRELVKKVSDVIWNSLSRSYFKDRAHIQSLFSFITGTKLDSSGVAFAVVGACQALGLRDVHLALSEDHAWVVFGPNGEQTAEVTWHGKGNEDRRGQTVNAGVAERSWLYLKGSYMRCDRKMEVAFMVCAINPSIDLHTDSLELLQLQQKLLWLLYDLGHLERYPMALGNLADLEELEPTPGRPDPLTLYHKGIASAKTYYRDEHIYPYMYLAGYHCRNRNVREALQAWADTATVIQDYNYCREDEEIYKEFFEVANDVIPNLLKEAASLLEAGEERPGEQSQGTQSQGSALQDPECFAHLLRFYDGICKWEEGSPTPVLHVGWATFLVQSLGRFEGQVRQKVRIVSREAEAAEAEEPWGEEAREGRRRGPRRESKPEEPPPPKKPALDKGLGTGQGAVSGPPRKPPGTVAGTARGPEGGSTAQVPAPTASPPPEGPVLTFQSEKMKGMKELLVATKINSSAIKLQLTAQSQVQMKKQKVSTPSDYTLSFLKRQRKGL
# Test: NP40-soluble protein abundance relative to vehicle (solubility fold change) (ratio); higher = more soluble protein in presence of GTP
# Method: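 Solubility proteome profiling in Jurkat crude lysate. Lysate was treated with Mg-GTP (0.1-10 mM) for 10 min at room temperature and 3 min at 37 °C, then solubilised with 0.8% NP40 and benzonase, followed by ultracentrifugation. Proteins were quantified by TMT10 LC-MS/MS; the value is the NP40-soluble abundance relative to the NP40-processed vehicle, from 3 independent experiments.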
compound,measurement,setting,value
Nc1nc2c(ncn2[C@@H]2O[C@H](COP(=O)(O)OP(=O)(O)OP(=O)(O)O)[C@@H](O)[C@H]2O)c(=O)[nH]1 [guanosine triphosphate],NP40-soluble protein abundance,concentration: 0.1mM,1.05 ± 0.044
same,NP40-soluble protein abundance,concentration: 0.5mM,1.04 ± 0.043
same,NP40-soluble protein abundance,concentration: 1mM,1.04 ± 0.065
same,NP40-soluble protein abundance,concentration: 2mM,1.07 ± 0.023
same,NP40-soluble protein abundance,concentration: 4mM,1.16 ± 0.069
same,NP40-soluble protein abundance,concentration: 6mM,1.14 ± 0.025
same,NP40-soluble protein abundance,concentration: 8mM,1.2 ± 0.016
same,NP40-soluble protein abundance,concentration: 10mM,1.21 ± 0.023
